# Source: PubChem BioAssay AID623868 (Vanderbilt High Throughput Screening Facility, 2012)
# Screen size: about 2,100 compounds; about 760 (36%) were called active. These entries were drawn from the full list. A number with no mark means an inactive call.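 Rule for the calls: active = thallium-flux fluorescence traces judged by eye to show enhanced or reduced glutamate response, manual score 1 or -1, so both directions (some results past the limit were not filed as active); inactive = the rest, including fluorescent or raised-baseline compounds.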
# Assay: non-GIRK thallium flux modulation in mGlu8 cells, confirmation, counter-screen for GIRK activator project, cell-based, HEK-293 rmGlu8, no GIRK (AID 623868);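 note: extra codes mark interference with 3 for fluorescent and 4 for baseline rise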
# Conditions: thallium flux fluorescence, at 10 µM, actives lie on both sides, codes: 1 enhancer, -1 blocker, 0 none, thallium stimulus containing EC20 glutamate
row,Compound,manual score
1,O=C1/C(=C\c2ccccn2)SC(=S)N1Nc1ncc(C(F)(F)F)cc1Cl,0
2,CCOC(=O)c1ccccc1NC(=O)CSc1nnc(Cc2cccn2C)n1-c1ccc(C)cc1,-1 (active)
3,O=c1c2cccnc2[nH]c(=S)n1Cc1ccccc1,1 (active)
4,O=C(NC(Nc1nc2ccc([N+](=O)[O-])cc2s1)(C(F)(F)F)C(F)(F)F)c1ccccc1,1 (active)
5,COc1cc(NC(=O)c2ccc(C)cc2)c(OC)cc1NC(=O)CN1CCCCC1,0
6,C=C(C)C1CC=C(C)/C(=N/NC(=O)COc2ccc(C)cc2)C1 (stereo not given),0
7,Fc1ccc(CSc2nc3ccccc3[nH]2)c2ccccc12,0
8,CNC(=S)N/N=C(\C)c1ccc(Cl)s1,1 (active)
9,CC(C)OC(=O)/C(=C/c1cccnc1)NC(=O)c1ccccc1,0
10,CCc1ccc(CNCCNCC(C)O)cc1 (stereo not given),0
11,O=c1[nH]c2ccccc2n1CCC1CCCCC1,0
12,Cc1cccc(-c2nc(CN3CCCC(C(=O)NC4CCCCC4)C3)c(C)o2)c1 (stereo not given),0
13,Cc1ccc(NC(=O)c2cc(NC(=O)CCC(=O)O)ccc2N2CCCCC2)cc1,0
14,Cc1nc(C)c(C(=O)Nc2ccc(Oc3ccccc3)cc2)o1,0
15,CCN(c1ccc2c(c1)OCO2)S(=O)(=O)c1cc(Br)cc2c1N(C(=O)C1CC1)CC2,0
16,CCN(CC)CCCNC(=O)c1cc(-c2ccc(Cl)c(Cl)c2)on1,0
17,C/C(=N\NC(=S)NC(C)C)c1ccc(Cl)s1,1 (active)
18,Fc1ccc(/C=N/NC(=S)Nc2ccc(Cl)cc2)cc1F,1 (active)
19,Cc1ccc(Cn2c(SCC(=O)N3CC(=O)Nc4ccccc43)nc3ccccc3c2=O)cc1,1 (active)
20,O=C1CN(C(=O)CSc2nc3ccccc3c(=O)n2Cc2ccc(F)cc2)c2ccccc2N1,1 (active)
21,CC1CCN(C(C(=O)Nc2ccc3c(c2)OCO3)c2ccccc2)CC1 (stereo not given),0
22,CCOC(=O)c1cc(NC(=O)SCC(=O)O)c(C)nc1C,0
23,CCOn1c(=O)c(-c2cccs2)[n+]([O-])c2ccccc21,3
24,CC1(C)CC(=O)C2=C(C1)N(c1ccccc1)C(N)=C(C#N)C2c1ccsc1 (stereo not given),-1 (active)

row,Compound,manual score
1,Cc1ccc(C2CC2C(=O)NNC(=S)Nc2ccc(Cl)cc2)cc1 (stereo not given),0.5
2,Cc1cc(C)n(-c2nnc(C)n2/N=C/c2ccccc2OCc2ccccc2Cl)n1,-1 (active)
3,CCCCNC(=S)NC(=O)c1ccc([N+](=O)[O-])cc1,1 (active)
4,O=C(NN=c1c(=O)c2ccccc2c1=O)c1ccccc1,1 (active)
5,COc1cccc(C(=O)NC(=S)Nc2ccc([N+](=O)[O-])cc2C)c1,1 (active)
6,CC1=C(C(=O)Nc2cccnc2)C(c2ccc3c(c2)OCO3)C2=C(CCCC2=O)N1 (stereo not given),0
7,O=C(NC(=S)N(CCCCO)C1CCCCC1)c1sc2ccccc2c1Cl,1 (active)
8,Cc1c(NC(=S)NC(NC(=O)CC(C)C)C(Cl)(Cl)Cl)c(=O)n(-c2ccccc2)n1C (stereo not given),0
9,O=C(NC(=S)Nc1ccc(N2CCOCC2)cc1)c1cccc(Cl)c1,1 (active)
10,Cc1ccc(S(=O)(=O)n2cnc3cc([N+](=O)[O-])ccc32)cc1C,0
11,COC(=O)C(NC(=O)COc1ccccc1)(Nc1nc2c(s1)CCCC2)C(F)(F)F (stereo not given),0
12,CC(/C=N/NC(=O)c1c(Br)cnn1C)=C\c1ccccc1,0
13,CCCCCCc1cc2cc(C(=O)NC)c(=N)oc2cc1O,3
14,CCCc1nc2ccccc2c(=O)n1/N=C/c1c(C)[nH]n(-c2ccc(C)cc2)c1=O,1 (active)
15,Cc1ccc(/C=N\NC(=O)c2cc([N+](=O)[O-])cc([N+](=O)[O-])c2)o1,1 (active)
16,Cc1cc(N2CCOCC2)n2nc(C)c(-c3ccccc3)c2n1,0
17,COc1ccc(NC(=S)Nc2ccc(OCc3ccccc3)cc2)cc1OC,0
18,O=C(N/N=C/c1ccc([N+](=O)[O-])s1)c1cccc(Br)c1,0.5
19,O=C(NC(=S)Nc1ccccc1N1CCOCC1)c1cccs1,1 (active)
20,CCOC(=O)Cn1c(=N)n(CCOc2cccc(C)c2)c2ccccc21,0
21,CCC(=O)c1ccc(N2CCN(C(=O)c3cc([N+](=O)[O-])ccc3N3CCN(C)CC3)CC2)c(F)c1,0
22,O=C(Nc1nncs1)c1ccccc1NS(=O)(=O)c1cccs1,0
23,CCCCCc1nnc(NC(=O)Cc2cccs2)s1,0
24,CC(C)c1ccc2occ(-c3nn[nH]n3)c(=O)c2c1,0

row,Compound,manual score
1,CN(C)S(=O)(=O)c1cccc(NC(=O)COc2cccc(C#N)c2)c1,0
2,Cc1occc1C(=O)Nc1cccc(C(F)(F)F)c1,0
3,N#CC1=C(N)Oc2n[nH]c(-c3cccs3)c2C1c1ccco1 (stereo not given),3
4,Cc1ccccc1C(=O)NC(=S)NCCc1ccccc1,0
5,O=C(NC(=S)NCc1ccc(-c2nc3ccccc3s2)cc1)c1ccco1,1 (active)
6,CCOC(=O)CSC1=C(C#N)C(=O)NC(c2ccc(OC)c(OC)c2)S1 (stereo not given),0
7,C=CCCCCCCCCc1nc(=S)[nH][nH]1,1 (active)
8,Fc1ccccc1NC(=S)N/N=C/c1ccccc1Br,1 (active)
9,CCCOc1nc2c(c(=O)n(C)c(=O)n2C)n1Cc1cccc2ccccc12,0
10,Cc1ccccc1Nc1nc2nonc2nc1N1CCOCC1,0
11,CCCN(CCC)CCCOC(=O)c1ccc(Cl)cc1Cl,0
12,CC1CC(=S)Nc2ccccc2N1Cc1ccccc1 (stereo not given),0
13,COC(=O)c1ccccc1NC(=S)NC(NC(=O)c1ccco1)C(Cl)(Cl)Cl (stereo not given),1 (active)
14,COc1cc(CNCCc2c[nH]c3ccccc23)ccc1OCc1ccc(F)cc1,0
15,CCOc1ccccc1NC(=O)CSc1nnc(-c2ccccn2)n1Cc1ccco1,-1 (active)
16,COc1ccc(/C=C/C(=O)c2cc(Br)ccc(=O)c2O)cc1,1 (active)
17,CCOc1ccc(-c2nc(-c3ccc(OC)c(OC)c3)no2)cc1OCC,0
18,Cc1ccc(C(=O)CC(=O)COc2ccc(Cl)cc2C)cc1,1 (active)
19,COc1cc(/C=C2\S/C(=N/S(=O)(=O)c3ccc(C)cc3)NC2=O)c([N+](=O)[O-])cc1OC,0
20,O=C(Oc1ccccc1)c1cccc(COC(=O)c2cnccn2)c1,-1 (active)
21,O=c1c2cccnc2[nH]c(=S)n1CCCN1CCN(c2ccc(F)cc2)CC1,1 (active)
22,O=C(COc1ccc(Cl)cc1Cl)Nc1noc2ccccc12,0
